Test results as given in PubChem BioAssay (NCI).
This is part of a sample that, as a whole, favours compounds with a hit. Of some 83,000 tested, about 20% had one in any assay.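 Method: cells in 96-well plates; compound added at one concentration; 48 h incubation; percent growth measured; values under 10 scored active.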 The source made the active and inactive calls.

Assays:
Experiment in all cases: NCI-60 one-dose screen, 48 h (100 = growth as untreated, 0 = no growth, -100 = all killed)
Details in all cases: 10 µM unless noted
[1] = system: NCI-H23 lung
[2] = system: NCI-H226 lung
[3] = system: NCI-H322M lung
[4] = system: HOP-62 NSCLC
[5] = system: NCI-H460 lung
[6] = system: HOP-92 NSCLC
[7] = system: NCI-H522 lung
[8] = system: A549/ATCC NSCLC
[9] = system: 786-0 renal
[10] = system: COLO 205 colon
[11] = system: DU-145 prostate
[12] = system: K-562 leukemia
[13] = system: MALME-3M melanoma
[14] = system: MDA-MB-231 breast
[15] = system: RXF 393 renal
[16] = system: SF-268 CNS
[17] = system: SF-295 CNS
[18] = system: SF-539 CNS
[19] = system: UACC-257 melanoma
[20] = system: M14 melanoma

Compound | growth [1] | growth [2] | growth [3] | growth [4] | growth [5] | growth [6] | growth [7] | growth [8] | growth [9] | growth [10] | growth [11] | growth [12] | growth [13] | growth [14] | growth [15] | growth [16] | growth [17] | growth [18] | growth [19] | growth [20]
COc1ccc(/C=C/c2nc3ccccc3n3c(-c4cccc([N+](=O)[O-])c4)nnc23)cc1 | -78.1% (active) | -14.8% (active) | 41% (inactive) | 25.4% (inactive) | -35.6% (active) | -48.7% (active) | -72.7% (active) | -4.88% (active) | -74.9% (active) | -70% (active) | -18% (active) | 5.5% (active) | -69.7% (active) | 1.23% (active) | -85.2% (active) | -16.4% (active) | 12.4% (inactive) | -86.5% (active) | -48.9% (active) | -77.4% (active)
O=C(CSc1nnc(-c2ccc(-c3nc4ccccc4[nH]3)cc2)o1)Nc1ccccc1 | 63.1% (inactive) | 76.1% (inactive) | 84.4% (inactive) | 63.2% (inactive) | 12% (inactive) | 54.1% (inactive) | 78% (inactive) | 51.8% (inactive) | 22% (inactive) | 118% (inactive) | 4.85% (active) | 33.1% (inactive) | 93.3% (inactive) | -14.5% (active) | -1.42% (active) | 45.7% (inactive) | 94.2% (inactive) | 46.7% (inactive) | 103% (inactive) | 60.3% (inactive)
CC(C)(C)c1cc(-c2cc(-c3ccccc3)[nH]c(=O)c2C#N)cc(C(C)(C)C)c1 | 40.4% (inactive) | 3.42% (active) | 23.6% (inactive) | -40.2% (active) | 14.9% (inactive) | -16% (active) | 41.8% (inactive) | 5.52% (active) | 23% (inactive) | 91.5% (inactive) | 34.5% (inactive) | 62.9% (inactive) | 37.6% (inactive) | -21.4% (active) | -2.55% (active) | 40.8% (inactive) | 0.897% (active) | 21.1% (inactive) | 43.1% (inactive) | 40.2% (inactive)
O=C1NC(=NC23CC4CC(CC(C4)C2)C3)N/C1=C\c1ccc2ncccc2c1 | -15.2% (active) | -38.5% (active) | 22.6% (inactive) | -64.4% (active) | -68.8% (active) | -11.7% (active) | -37% (active) | -46.3% (active) | -51% (active) | 19.5% (inactive) | 3.46% (active) | 11% (inactive) | 2.17% (active) | -14% (active) | -4.92% (active) | 35.2% (inactive) | -29.6% (active) | 2.08% (active) | 50.6% (inactive) | 45.9% (inactive)
Cc1nc(Nc2ccccn2)sc1C1=NNC(c2ccccc2F)C1 (stereo not given) | 67.6% (inactive) | 78.9% (inactive) | 89.1% (inactive) | 70.6% (inactive) | 28% (inactive) | 62.4% (inactive) | -18.9% (active) | 59.2% (inactive) | 57.6% (inactive) | 86% (inactive) | 67.4% (inactive) | 15.1% (inactive) | 63.8% (inactive) | 47.5% (inactive) | 87.5% (inactive) | 78.2% (inactive) | 39.6% (inactive) | 32.4% (inactive) | 83.2% (inactive) | 52.6% (inactive)
